Screening results (PubChem)
An excerpt weighted towards active compounds, which were near 2.1% of everything screened.
MLLE-PAM2 inh = inhibitors of microRNA-mediated deadenylation, human PABP1 MLLE binding | P11940 | GST-MLLE / FITC-PAM2 fluorescence polarization | inhibition, % at 20 µM | 360,000 tested, 0.36% active | AID 588489; in the data active = inhibition above about 35%, passing the limit was not always enough
Target sequence (P11940 whole entry, looked up): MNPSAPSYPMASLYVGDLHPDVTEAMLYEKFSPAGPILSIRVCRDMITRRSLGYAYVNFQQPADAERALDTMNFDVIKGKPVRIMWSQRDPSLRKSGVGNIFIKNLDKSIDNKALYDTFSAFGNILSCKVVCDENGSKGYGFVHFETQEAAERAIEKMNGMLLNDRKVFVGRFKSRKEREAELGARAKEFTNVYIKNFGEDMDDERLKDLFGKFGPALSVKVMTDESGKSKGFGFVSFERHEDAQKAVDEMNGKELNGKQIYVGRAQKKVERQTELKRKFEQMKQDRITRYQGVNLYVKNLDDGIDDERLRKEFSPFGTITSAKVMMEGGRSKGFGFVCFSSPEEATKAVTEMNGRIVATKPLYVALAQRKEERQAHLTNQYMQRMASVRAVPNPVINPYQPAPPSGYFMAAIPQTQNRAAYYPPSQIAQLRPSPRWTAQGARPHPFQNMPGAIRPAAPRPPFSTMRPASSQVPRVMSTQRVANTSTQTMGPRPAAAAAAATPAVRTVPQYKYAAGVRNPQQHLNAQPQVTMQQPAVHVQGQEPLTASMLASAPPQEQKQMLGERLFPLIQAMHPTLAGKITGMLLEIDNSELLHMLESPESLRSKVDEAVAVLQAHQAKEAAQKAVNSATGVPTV
PABP polyA inh = PABP-poly(A) binding inhibition; P11940; PABP-poly(A) RNA binding, fluorescence polarization; inhibition, % at 35 µM; 290,000 tested, 1% active; AID 2014;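 also: calls also rest on retests at 20 µM and on dose response follow-up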
eIF4H inh = inhibitors of RNA binding by human eIF4H. Q15056. eIF4H fluorescence polarization binding assay. inhibition, % at 35 µM. 290,000 tested, 0.94% active;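 also: calls also rest on retests at 20 µM and on dose response follow-up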
NRP1-CendR mod = modulators of CendR peptide binding to human neuropilin-1; O14786; FAM-RPARPAR peptide binding to NRP-1, fluorescence polarization; inhibition, % at 25 µM; 360,000 tested, 0.85% active; AID 602438;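 active = inhibition or corrected inhibition above about 18%, plus a signal ratio from 0.5 to 1.5, limit read from the data, passing the limit was not always enough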
Numbers stand for hits; i = inactive; ? = inconclusive; nt = not tested or not shown; + = active, no number; ! = a repeat was not active. Unless noted, no rule for the calls is given here.

SMILES	MLLE-PAM2 inh	PABP polyA inh	eIF4H inh	NRP1-CendR mod
O=C(Cc1csc(NC(=O)Nc2cccc(Cl)c2)n1)NCc1cccnc1	i	nt	nt	i
O=C(C1=C[C@@H](c2csc3ccccc23)C[C@@H](OCCCCO)O1)N1CCN(Cc2ccc3c(c2)OCO3)CC1	i	i	i	i
CCOC(=O)C(=CNc1cscc1S(=O)(=O)C(C)C)C(=O)OCC	i	i	i	i
CC(NC(=O)c1cccs1)C(S)c1ccccc1 (stereo not drawn)	43	i	i	i
Nc1nnc(CSCc2ccc(Cl)cc2)s1	i	i	i	i
CS(=O)(=O)N(CC(=O)NC1CCCC1)C1CCCCC1	i	i	i	i
CC(Sc1nnc(C2CC2)n1-c1ccccc1)C(=O)N1CCNC1=O (stereo not drawn)	i	nt	nt	i
Cc1ccc(NC(=S)N2CCN(Cc3ccccc3)CC2)cc1	i	i	i	26
Cc1cn([C@H]2C[C@H](O)[C@@H](/C=C/C(=O)NCCC(c3ccccc3)c3ccccc3)O2)c(=O)[nH]c1=O	i	nt	nt	i
O=C1c2ccccc2S(=O)(=O)N1CC(O)Cn1ccc2ccccc21 (stereo not drawn)	i	96.9	88.4	i
O=C(O)C1=C[C@H](c2ccc3c(c2)OCO3)C[C@H](OCCCCO)O1	i	nt	nt	i
C(=Cc1nc2ccccc2o1)c1ccc2c(c1)OCO2	i	nt	nt	26.4
CCOC(=O)c1c2c(n(-c3ccc(OC)cc3)c1C)C(=O)C(=O)c1ccccc1-2	i	nt	nt	34.3
O=C(N/N=C/C=C/c1ccco1)c1cnccn1	i	i	i	i
Cc1ccc(C)n1-c1nc(=S)[nH][nH]1	45	i	i	i
CCOc1ccc(Nc2cc(Nc3ccccc3OCC)nc(C=C(C#N)C#N)n2)cc1	i	56.2	i	i
COc1ccc(C(C)=O)cc1COC(=O)CCNS(=O)(=O)c1ccc(C)cc1	i	nt	nt	i
O=C(C[C@@H]1C/C=C\CCC(=O)OC[C@H](Cc2ccccc2)NC1=O)N[C@@H](CO)Cc1ccccc1	i	nt	nt	i
CCOc1ccc(CCNC(=O)c2ccc(F)c(S(=O)(=O)N3CCOCC3)c2)cc1OCC	i	i	i	23
Cc1noc(C)c1COc1ccc(C(=O)OCC(=O)Nc2ccc(S(N)(=O)=O)cc2)cc1	i	nt	nt	i
O=S(=O)(Nc1cc(Sc2cccc3cccnc23)c(O)c2ccccc12)c1ccccc1	nt	+	75.2	nt
Cc1cccc(NC(=O)CN2C(=O)N/C(=C/c3ccc(C)o3)C2=O)c1	i	i	i	i
CCOC(=O)c1c(-c2ccccc2)csc1NC(=O)/C(C#N)=C/c1ccc(O)c(OC)c1	i	+	?	i
CC(=O)C[C@H](O)CC(=O)[C@H]1OC(=O)CC/C=C\Cc2ccccc21	i	nt	nt	i
CC(NC(=O)CNC(=O)c1cccc(Cl)c1)c1ccccc1 (stereo not drawn)	i	i	i	i
SMILES	MLLE-PAM2 inh	PABP polyA inh	eIF4H inh	NRP1-CendR mod
O=C1Cc2ccccc2C(=O)N1c1cccc(Cl)c1	i	i	i	i
O=C1Cc2cccc(=O)c(O)c2C(=O)O1	i	nt	nt	i
CC(=O)NC(Cc1ccc(F)cc1)C(=O)NC1CCN(C(=O)Nc2ccc(F)cc2)CC1 (stereo not drawn)	i	i	i	i
O=C(O)C1OC(Oc2c(-c3ccc(O)c(O)c3)oc3cc(O)cc(O)c3c2=O)C(O)C(O)C1O (stereo not drawn)	nt	14	76	nt
O=C(NC(=S)Nc1ccc2c(c1)OCCO2)c1ccccc1	38	i	i	i
COC(=O)C[C@H]1c2cc(F)ccc2S(=O)(=O)N1Cc1ccccc1OC	i	nt	nt	i
CCOC(=O)CC(=O)CSc1nc(N)c(C#N)c(-c2ccc(F)cc2)c1C#N	i	64.0	62.3	i
COc1ccc(-c2noc(CCC(=O)Nc3cccc(C(=O)NC4CC4)c3)n2)cc1OC	i	nt	nt	i
CCc1ccc(S(=O)(=O)Nc2cc(SCC(=O)O)c(O)c3ccccc23)cc1	i	i	i	i
COc1ccc(SC[C@H](C)CN2CC[C@H](C(C)(C)C)CCC2=O)cc1	40.2	nt	nt	i
Fc1cccc2sc(Nc3nnc(-c4ccco4)o3)nc12	i	+	61	i
N#CC1=C(N)n2c(s/c(=C\c3ccco3)c2=O)=C(C#N)C1c1ccco1 (stereo not drawn)	i	85.7	98.9	i
Cc1nc2ncccn2c1-c1csc(NCc2ccco2)n1	i	15	i	i
FC(F)c1nc2nc(Cl)c(Cl)nc2[nH]1	i	nt	nt	i
CNC(=O)c1ccccc1Sc1ccccc1C#N	i	i	i	32
Cc1nc2ccccc2n1CCC(=O)O	i	i	i	33
CCOc1cc(C(=S)N2CCOCC2)cc(Br)c1OS(=O)(=O)c1ccccc1	i	i	i	i
CCOC(=O)c1c(-c2cccc([N+](=O)[O-])c2)csc1NC(=O)CCCOc1ccccc1OC	i	i	i	33
O=C(CN1CCN(S(=O)(=O)c2ccc(F)cc2)CC1)Nc1ccccc1C(=O)NC1CC1	i	nt	nt	26
CCOC(=O)N1C=CC=C[C@@H]2[C@@H](N3C(=O)c4ccccc4C3=O)C(=O)N21	i	93	i	i
COC(=O)c1c(NC(=O)CN2CCN(c3ncccn3)CC2)sc(C(N)=O)c1C	i	i	i	i
COc1ccccc1NC(=S)NC(=O)CCc1ccccc1	i	i	i	i
CC(=O)N1CCN(C(=O)c2cccc(NS(=O)(=O)c3ccc(Br)cc3)c2)CC1	i	nt	nt	i
O=C(CSc1cccc[n+]1[O-])Nc1ccc2c(c1)OCO2	i	i	i	i
CCOc1ccc(-n2c(SC(C)C)nc3c(c2=O)SCC3)cc1	i	+	i	i
SMILES	MLLE-PAM2 inh	PABP polyA inh	eIF4H inh	NRP1-CendR mod
C/C(CC(=O)N1CCN(C=O)CC1)=N\NC(=O)c1cc2ccccc2cc1O	i	+	102.1	i
CS(=O)(=O)N(CC(=O)NC1CC1)C1CCCCC1	i	i	+	i
COC(=O)c1ccc(NC(=O)COC(=O)C2CCC2)cc1	i	nt	nt	i
COC(=O)c1sc(=S)n(-c2cc(F)ccc2F)c1N	40	i	i	i
CSc1ccc(/C=C(/NC(=O)c2ccco2)C(=O)N2CCCCCC2)cc1	i	i	i	i
O=C(N/N=C/C=C/c1ccccc1)c1cccnc1	i	i	i	i
CC(C)CN1CC(Br)C(=O)NC1=O (stereo not drawn)	i	nt	nt	i
COc1cc([C@@H]2[C@H]3CNCC=C3C(C#N)=C(N)C2(C#N)C#N)ccc1OC(C)C	i	91	73	i
COc1cc2c(c(OCC(=O)NC(C)C)c1)C(=O)O[C@@H](C)CCCC(=O)CCCCC2	51.7	i	i	i
O=C(Nc1cccc([N+](=O)[O-])c1)c1cc2ccccc2cc1O	i	15.9	61.3	i
Cn1c(=O)c2[nH]c(NCCCN3CCOCC3)nc2n(C)c1=O	i	i	i	22
COc1ccc(Sc2nnc(Cc3ccccc3)c3ccccc23)cc1	40	i	i	i
CCOc1ccc(Nc2cc(C)nc3ccc(C)cc23)cc1	i	nt	nt	i
CCCN1CCCc2cc(CN)ccc21	45.1	92.0	58.1	25.2
